Experiment [1] is described as follows: NCI Yeast Anticancer Drug Screen. Data for the rad50 strain (AID 155).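 Also: 0% = growth of vehicle-only cultures of the same strain.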 Conditions: S. cerevisiae rad50 strain growth inhibition; at 50.0 µM; active compounds read high. In short, it runs like this:
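Readout: growth inhibition relative to vehicle-treated cultures. Compound exposure was carried out in a genetically defined yeast strain deficient in DNA damage repair.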

Experiment [2] in a line: NCI Yeast Anticancer Drug Screen. Data for the mec2-1 strain (AID 157). To be noted: S. cerevisiae mec2-1 strain, at 50.0 µM, active compounds read high. The gist of the method: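 mec2-1 yeast strain, carrying an alteration in DNA damage repair or cell cycle control, was exposed to compounds; growth inhibition was measured relative to vehicle-treated controls.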
Experiment [3] can be described thus: NCI Yeast Anticancer Drug Screen. Data for the sgs1 mgt1 strain (AID 161).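 Also: 0% = growth of cultures given vehicle only.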 To be noted: S. cerevisiae sgs1 mgt1 strain, at 50.0 µM, active compounds read high. The gist of the method: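 Growth of a repair-deficient yeast mutant was monitored after compound treatment and expressed as inhibition relative to vehicle-treated cultures.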
Experiment [4] is described as follows: NCI Yeast Anticancer Drug Screen. Data for the cln2 rad14 strain (AID 165).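 Also: 0% = growth equal to vehicle treated cultures.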 To be noted: S. cerevisiae cln2 rad14 strain, at 50.0 µM, active compounds read high. The gist of the method: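 Yeast carrying cln2 and rad14 alterations (cell cycle control and DNA damage repair) were exposed to compounds. Growth inhibition was measured against vehicle-treated controls.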

Experiment [5] can be described thus: NCI Yeast Anticancer Drug Screen. Data for the bub3 strain (AID 167). To be noted: S. cerevisiae bub3 mutant strain, at 50.0 µM, active compounds read high. The gist of the method: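 Readout: yeast growth inhibition, expressed relative to vehicle-only wells. The test organism is a mutant strain from a panel with lesions in DNA repair or checkpoint genes.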
Experiment [6] is described as follows: NCI Yeast Anticancer Drug Screen. Data for the mlh1 rad18 strain (AID 175). To be noted: S. cerevisiae mlh1 rad18 strain growth inhibition; at 50.0 µM; active compounds read high. The gist of the method:
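Growth inhibition of the yeast strain was measured after compound exposure and expressed relative to vehicle-treated controls. The strain carries defined defects in DNA damage repair.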

Where “and” joins values, the source holds several entries; their conditions need not be identical. Equal entries are not always repeated. This is part of a sample that, as a whole, favours compounds with a hit. Of some 79,000 tested, about 15% had one in any assay. Unmarked numbers belong to inactive results. Calls of active or inactive are those of the source. Rule as the data show it: active = growth inhibition above about 70%; inactive = the rest.

In the case of `N#CC(c1ccccc1)c1ccccc1`, the growth inhibition in experiment [1] is -12.9%; in experiment [2] it was 9.35%; in experiment [3], -4.55%; in experiment [4], -17.6%; in experiment [5], 20.6%; in experiment [6], 31.3%.

Turning to `C/C(=N\N=C(N)N)C(CN1CCCCC1)C(c1ccccc1)c1c(O)c2ccccc2oc1=O` (configuration not stated), the growth inhibition in experiment [1] is 13.7%; in experiment [2], -2.6%; in experiment [3], 10.6%; in experiment [4], 24.4%; in experiment [5] it was 28.9%; in experiment [6] it was 16.9%.

Regarding `CC(=O)O[C@H]1C(=O)[C@@]2(C)C(C(OC(=O)c3ccccc3)[C@]3(O)C[C@H](OC(=O)C(OC(=O)CCCC(=O)NCCCN(C)C)C(NC(=O)c4ccccc4)c4ccccc4)C(C)=C1C3(C)C)C1(OC(C)=O)COC1C[C@@H]2O` (some centres not stated), the growth inhibition was -1.1% in experiment [1]; -0.35% in experiment [2]; 3.8% in experiment [3]; -10.3% in experiment [4]; -0.95% in experiment [5]; 7.35% in experiment [6].

As for `CCCN(CCC)CC(O)c1ccc2c3c(cccc13)CC2` (configuration not stated), the growth inhibition in experiment [1] is 21.9%; in experiment [2], -5.9%; in experiment [3], 19.2%; in experiment [4], -10.1%; in experiment [5], -4.6%; in experiment [6] it was 16.4%.

As to `CCCCC(CC)COP(OCC(CC)CCCC)OCC(CC)CCCC.[Br][Hg][Br]` (configuration not stated), the growth inhibition in experiment [1] was 4.55%; in experiment [2] it was -3.1%; in experiment [3] it was -10.8%; in experiment [4], -8.25%; in experiment [5], -8.95%; in experiment [6], -6.4%.

Consider `CCNP(=S)(OCC)OCC`, for which the growth inhibition was -9.2% in experiment [1]; 3.15% in experiment [2]; 5.05% in experiment [3]; -3.9% in experiment [4]; -2.7% in experiment [5]; -4% in experiment [6].

In the case of `CC(C)N1CCc2cc3c(cc2C1)OCO3`, the growth inhibition in experiment [1] was 9.8%; in experiment [2], 11.1%; in experiment [3], 1.3%; in experiment [4], 1.25%; in experiment [5] it was -17.5%; in experiment [6] it was 23%.

`COc1cc2c[n+](C)c3c4cc5c(cc4ccc3c2cc1OC)OCO5`: the growth inhibition was -11.7% in experiment [1]; -37.5% in experiment [2]; -28.1% in experiment [3]; -5.75% in experiment [4]; -26.3% in experiment [5]; -33.6% in experiment [6].

For `Cn1c(=O)n(C2(C)C[Se]C2)c2ccccc21`, the growth inhibition is -11.5% in experiment [1]; -15.7% in experiment [2]; -16.8% in experiment [3]; -15.4% in experiment [4]; -13.7% in experiment [5]; -22.5% in experiment [6].

Regarding `CC(=O)O[C@H]1CCC2[C@@H]3CC[C@]4(C)CC(=O)C=C[C@]4(C)C3CC[C@@]21C` (some centres not stated), the growth inhibition was 84.7% (active) in experiment [1]; 90.5% (active) in experiment [2]; 88% (active) in experiment [3]; 85.1% (active) in experiment [4]; 87.1% (active) in experiment [5]; 89.3% (active) in experiment [6].

As to `COc1ccc2c3c1OC1C(Oc4nnnn4-c4ccccc4)C=CC4C(C2)N(C)CCC341` (configuration not stated), the growth inhibition in experiment [1] is 39.2%; in experiment [2], 5.55%; in experiment [3], 13.5%; in experiment [4], 21.6%; in experiment [5], -5.75%; in experiment [6] it was 12.5%.

`CNN`: the growth inhibition in experiment [1] is 19.6%; in experiment [2] it was -4.8%; in experiment [3], 34.1%; in experiment [4] it was 3.3%; in experiment [5] it was -1.8%; in experiment [6] it was 40.1%.

Consider `C[CH2][Pb]([CH2]C)([CH2]C)[O]C(=O)c1ccccc1`, for which the growth inhibition in experiment [1] was -0.3%; in experiment [2], 1.6%; in experiment [3], 10.2%; in experiment [4], -3.35%; in experiment [5] it was 1.35%; in experiment [6], 5.35%.

On to `CC(=O)c1ccccc1N=Nc1ccc(N(CCCl)CCCl)cc1`, for which the growth inhibition in experiment [1] is -9.5%; in experiment [2], -5.5%; in experiment [3], 0.15%; in experiment [4] it was 18%; in experiment [5], 15.2%; in experiment [6], -0.05%.

With `CCOC(=O)/C(=C\c1ccc(C(F)(F)F)cc1)[Se]c1ccccc1`, the growth inhibition in experiment [1] was 26.6%; in experiment [2] it was -34.1%; in experiment [3], 9.35%; in experiment [4], 13.8%; in experiment [5], -2.5%; in experiment [6], -0.3%.

Regarding `O=C(O)C(O)C(O)C(O)C(O)C(O)C(O)CO.[Cd]` (configuration not stated), the growth inhibition in experiment [1] is 29.4% and 27.9%; in experiment [2], 15.2% and 26.5%; in experiment [3] it was 20.2% and 20.4%; in experiment [4], 19.4% and 28.7%; in experiment [5] it was 4.6% and -7.8%; in experiment [6], -1.55% and 0.55%.

Regarding `CO[As](OC)c1ccc(N=Nc2ccc(N(C)C)cc2)cc1`, the growth inhibition is 98.4% (active) in experiment [1]; 99.2% (active) in experiment [2]; 98.9% (active) in experiment [3]; 98.6% (active) in experiment [4]; 99% (active) in experiment [5]; 99.2% (active) in experiment [6].

On to `ClCCN(CCCl)c1ccc(C2=Nc3cccc4cccc(c34)N2)cc1`, for which the growth inhibition in experiment [1] is 3.65%; in experiment [2] it was 9.8%; in experiment [3] it was 6.75%; in experiment [4], -0.25%; in experiment [5] it was -8.05%; in experiment [6], 5.05%.

On to `NC(=O)OCC(O)c1ccccc1` (configuration not stated), for which the growth inhibition in experiment [1] was -11.6%; in experiment [2] it was 10%; in experiment [3], -22.6%; in experiment [4], -27.8%; in experiment [5], -19.9%; in experiment [6], 2.2%.

`COc1cc2c(c(Oc3ccc(C)cc3)c1)CN(C)CC2`: the growth inhibition in experiment [1] is 32.4%; in experiment [2], 19.3%; in experiment [3], 47.9%; in experiment [4] it was 39.7%; in experiment [5], 63.6%; in experiment [6], 58.8%.

`S=C(SSC(=S)N(Cc1ccccc1)Cc1ccccc1)N(Cc1ccccc1)Cc1ccccc1`: the growth inhibition in experiment [1] was -1.7%; in experiment [2], 11.6%; in experiment [3], 2.95%; in experiment [4], -14.3%; in experiment [5], -20.6%; in experiment [6], 12%.

Regarding `O=NNc1nc2ccccc2[nH]1`, the growth inhibition in experiment [1] is 6.5%; in experiment [2], -0.65%; in experiment [3], 2.05%; in experiment [4], -24.6%; in experiment [5], -6.95%; in experiment [6], 8.85%.

The values are drawn from PubChem BioAssay (NCI).
